Source: PubChem (several laboratories)
Rtt109 HAT inh: inhibitors of C. albicans Rtt109/Vps75 HAT, primary screen, biochemical, ThioGlo CoA-SH fluorescence, plate reader; Histone acetyltransferase RTT109 (Candida albicans (strain SC5314 / ATCC MYA-2876)), …; purified Rtt109/Vps75, 4 h; inhibition, % at 34.9 µM; actives 0.16% (n = 330,000); AID 540336, 2011;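 active means inhibition of at least 50% in every replicate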
PvdQ acylase: P. aeruginosa PvdQ acylase inhibitors, primary screen, biochemical, fluorescence, plate reader and imaging, single point; PvdQ acylase [Pseudomonas aeruginosa LESB58]; purified PvdQ acylase; inhibition, % at 10 µM; actives 0.063% (n = 340,000); AID 488965, 2010; in the data active means inhibition above about 30%, passing the limit was not always enough;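 further: 0% = vehicle neutral wells and 100% = reference inhibitor wells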
PDI turbidity: inhibitors of human PDI, primary screen, biochemical, turbidity, single point, plate reader | inhibition, % at 10 µM | actives 0.052% (n = 350,000) | PDI insulin aggregation turbidity, A650, 90 min | Protein disulfide-isomerase (Homo sapiens), P07237 | AID 588391, 2011;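 active means mean inhibition across replicates of 30% or more, whatever share of single replicates reach that level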
ERp5 block: inhibitors of ERp5-driven insulin aggregation, primary screen, biochemical, turbidity, absorbance 650 nm, single point; actives 0.05% (n = 350,000); 90 min; inhibition, % at 9.99 µM; Protein disulfide-isomerase A6 (Homo sapiens), Q15084;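 active means mean replicate inhibition above about 25%, with every replicate also reaching it, limit read from the data, passing the limit was not always enough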
Target sequence (Q15084 whole entry, looked up): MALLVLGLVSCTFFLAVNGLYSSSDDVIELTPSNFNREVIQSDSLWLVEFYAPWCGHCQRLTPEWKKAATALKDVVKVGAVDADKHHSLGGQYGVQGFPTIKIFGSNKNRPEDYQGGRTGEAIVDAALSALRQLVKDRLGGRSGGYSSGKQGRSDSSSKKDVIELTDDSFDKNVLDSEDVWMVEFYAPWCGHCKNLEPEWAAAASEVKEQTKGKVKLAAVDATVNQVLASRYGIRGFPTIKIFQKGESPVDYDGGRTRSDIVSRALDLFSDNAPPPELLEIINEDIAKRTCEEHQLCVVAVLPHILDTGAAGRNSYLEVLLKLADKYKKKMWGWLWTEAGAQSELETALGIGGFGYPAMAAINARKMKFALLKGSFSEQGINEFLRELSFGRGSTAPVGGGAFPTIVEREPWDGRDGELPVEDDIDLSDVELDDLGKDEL
Efflux pump inh: inhibitors of Candida efflux pumps in yeast, primary screen, S. cerevisiae, Nile Red, multiplex; inhibition, % at 10 µM; actives 0.44% (n = 330,000); S. cerevisiae Candida pump triplex;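 active means plate passing quality check with inhibition over a set limit, or well fluorescence over plate mean plus 4 SD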;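 further: Nile Red retained in pooled yeast measured as flow cytometry median fluorescence; 0% = buffer negative control and 100% = Enniatin B positive control; higher means more Nile Red kept so more efflux inhibition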
Yeast cmpd fluor: flagged as fluorescent in efflux inhibitor counter-screen; fluorescence ratio to DMSO, % at 10 µM; shares compounds with Efflux pump inh; actives 4% (n = 1,700); AID 588517; S. cerevisiae AD/pABC3, compound fluorescence, flow cytometry;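 active means fluorescence ratio to DMSO above its plate's cutoff, the plate mean ratio plus 5 SD, cut at about 210% in these data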;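 further: unstained yeast with no Nile Red so the signal is compound autofluorescence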
Mdr1 pump inh: inhibitors of Candida albicans Mdr1 efflux, confirmation, flow cytometry, singleplex, Cherry Pick1 set. shares compounds with Efflux pump inh. S. cerevisiae AD/CaMDR1, Nile Red efflux. inhibition, % at 10 µM. actives 1% (n = 1,700); in the data active means inhibition above about 26%;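 further: 0% = DMSO vehicle and 100% = reference inhibitor; higher means more Nile Red retained so more efflux inhibition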
Cdr2 pump inh: inhibitors of Candida albicans Cdr2 efflux pump, confirmation, S. cerevisiae AD/CaCDR2, flow cytometry, cherry pick 1, singleplex. shares compounds with Efflux pump inh. Nile Red retention. Nile Red retention ratio vs DMSO, % at 10 µM. actives 4% (n = 1,700). AID 588520, 2011; in the data active means Nile Red retention ratio vs DMSO above about 190%;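 further: higher ratio means more blocking of Cdr2 efflux of the dye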
CaCdr1 efflux inh: inhibitors of Candida albicans Cdr1 efflux pump, confirmation, S. cerevisiae AD/CaCDR1, flow cytometry, cherry pick 1, singleplex. shares compounds with Efflux pump inh. Nile Red efflux. inhibition, % at 10 µM. actives 1% (n = 1,700). AID 588522, 2011;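 active means inhibition above the screen-wide mean plus twice its standard deviation, cut at about 32% in these data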
* marks the source's active call; other numbers are inactive results; · = not tested or not shown. An excerpt weighted towards active compounds, which were near 0.54% of everything screened.

SMILES | Rtt109 HAT inh | PvdQ acylase | PDI turbidity | ERp5 block | Efflux pump inh | Yeast cmpd fluor | Mdr1 pump inh | Cdr2 pump inh | CaCdr1 efflux inh
CN(C)CCN(C(=O)c1ccc(S(=O)(=O)N2CCc3ccccc32)cc1)c1nc2ccc(F)cc2s1 | 32 | 5 | -5 | -9 | 0.4* | 110 | 0 | 108 | 0
Cc1ccc(C(=O)N2CCC3(CC2)Oc2ccc(Cl)cc2C(=O)C32CC(c3ccc(Cl)cc3)=NO2)s1 (stereo not given) | -6 | -8 | -28 | 6 | 0 | 98 | 0 | 112 | 0
O=C(c1cc2nc(-c3cccs3)cc(C(F)(F)F)n2n1)N1CCCc2ccccc21 | -5 | 4 | -18 | · | 0.7* | 90 | 0 | 83 | 0
CC(=O)c1c(N2CCN(Cc3ccccc3)CC2)nc(=S)n(Cc2ccccc2)c1C | 6 | 0 | 11 | · | 0 | · | · | · | ·
CCCCN(C)C1=CC2=CC(=C(C#N)C#N)CCC2CC1 (stereo not given) | -6 | -4 | -2 | 7 | 5.5* | 231 | 1 | 282* | 1
C/C(=N\NC(=O)c1cccc(Cl)c1)C1C(=O)c2ccccc2C1=O | 10 | 1 | 1 | 0 | 13* | 92 | 0 | 101 | 0
CN(C)C(=O)c1ccc(-c2ccc(C3[C@@H]4CN(C(=O)C5CCOCC5)C[C@H]3N4)cc2)cc1 (stereo not given in full) | · | · | · | 5 | · | · | · | · | ·
CCCNC(=O)c1cccc(Cn2nc(C)c(Br)c2C)c1 | -5 | -13 | -1 | · | 0 | · | · | · | ·
C#CCNC(=O)C1=C[C@H](c2cn(C(C)=O)c3ccccc23)C[C@H](OCCCCO)O1 | · | · | · | -4 | · | · | · | · | ·
CCCNC(=O)[C@@H]1[C@@H](CO)[C@@H]2Cn3c(ccc(-c4ccccc4F)c3=O)[C@@H]2N1C | · | · | · | -3 | · | · | · | · | ·
COc1ccc2c(-c3ccc(OCCN4CCOCC4)cc3)c(-c3ccccc3OC)sc2c1 | -2 | 4 | 5 | · | 1 | 105 | 0 | 94 | 0
CCC(=O)Nc1ccc2c(c1)C(=O)N(C)C[C@@H](OC)[C@@H](C)CN(Cc1ccccn1)[C@H](C)CO2 | · | · | · | 4 | · | · | · | · | ·
O/N=C/c1ccc(-c2cc(Cl)ccc2Cl)o1 | -9 | -2 | -3 | -4 | 11* | 84 | 0 | 95 | 0
Cn1c(=O)c2cc(S(=O)(=O)NCCC(=O)NC3CCCCCCC3)ccc2n(C)c1=O | 3 | 1 | 15 | 4 | 8.2* | 98 | 0 | 102 | 0
OC(COCc1ccc(Cl)cc1)CN1CCCCC1 (stereo not given) | 5 | 10 | -3 | -2 | 1.1* | 79 | 0 | 87 | 0
Cc1ccc(C(=O)N2CCC3(CC2)Oc2ccc(Cl)cc2C(=O)C32CC(c3ccccc3)=NO2)s1 (stereo not given) | 3 | 7 | 2 | 10 | 0 | 94 | 0 | 91 | 0
Cc1ccccc1/C=C/c1cc[n+](C)cc1 | -24 | -15 | 4 | -2 | 0 | · | · | · | ·
Cc1ccc(S(=O)(=O)N(C)C[C@H]2Oc3ncc(-c4ccccc4)cc3C(=O)N([C@@H](C)CO)C[C@H]2C)cc1 | · | · | · | 5 | · | · | · | · | ·
CC1=C(C)/C(=N\OS(=O)(=O)c2ccccc2)C=CC1=O | 147* | 5 | 0 | -8 | 0 | · | · | · | ·
COc1ccccc1NC(=O)N1CCCCN2[C@@H](CO)[C@@H](c3ccc(C#CC4CC4)cc3)[C@@H]2C1 | · | · | · | -3 | · | · | · | · | ·
CCCCOc1ccc(C(=O)Nc2cccc(C)n2)cc1 | 11 | 11 | 3 | · | 0 | · | · | · | ·
Cn1c(Cc2cccs2)nnc1SCC(=O)Nc1ccccc1F | -13 | -12 | -15 | -1 | 0 | · | · | · | ·
CC(C)Cc1cc(CNC(=O)C2CCC(=O)N(Cc3cccc(C(F)(F)F)c3)C2)on1 (stereo not given) | 3 | -4 | 4 | 1 | 9.2* | 105 | 0 | 95 | 0
COC(=O)C(Cc1ccccc1)NC(=O)CCNC(=O)c1ccco1 (stereo not given) | 1 | 4 | -1 | 3 | 0.8* | 91 | 0 | 85 | 0
CCCNC(=O)N1CC2(CN(S(=O)(=O)CC)C2)c2c(n(C)c3cc(OC)ccc23)[C@@H]1CO | · | · | · | 4 | · | · | · | · | ·
SMILES | Rtt109 HAT inh | PvdQ acylase | PDI turbidity | ERp5 block | Efflux pump inh | Yeast cmpd fluor | Mdr1 pump inh | Cdr2 pump inh | CaCdr1 efflux inh
NC(=O)C1CCN(c2nc(-c3ccccc3Br)cs2)CC1 | · | · | · | -3 | 0 | · | · | · | ·
O=C(CC1C[C@H](C(=O)N2CCOCC2)[C@@]2(CCC3CCCC3)c3[nH]c4ccccc4c3CCN2C1=O)NCC12CC3CC(CC(C3)C1)C2 (stereo not given in full) | -2 | -7 | 7 | 0 | 1.2* | 109 | 0 | 123 | 0
Clc1nc(Nc2ccccc2)nc(Nc2ccccc2)n1 | 50* | 3 | 2 | · | 11* | 101 | 0 | 104 | 0
COc1ccc(C(=O)CC(=O)c2ccc(C(C)(C)C)cc2)cc1 | 11 | -4 | 6 | 5 | · | · | · | · | ·
C/C=C/c1ccc([C@H]2[C@@H](CO)N(Cc3cncnc3)C23CN(C(C)=O)C3)cc1 | · | · | · | -1 | · | · | · | · | ·
CCOC(=O)c1cccc(NC(=O)c2ccc(NC(=O)c3ccco3)cc2)c1 | 1 | 1 | 7 | 0 | 0 | 88 | 0 | 95 | 0
O=C1N(c2ccccc2)CCN1c1ccccc1 | 0 | -12 | 17 | 2 | 0 | · | · | · | ·
COc1ccc(C(=O)CC(Nc2ccc([N+](=O)[O-])cc2)c2ccc(OC)cc2)cc1 (stereo not given) | 0 | 2 | -12 | · | 0 | · | · | · | ·
C[C@H](CO)N1C[C@H](C)[C@@H](CN(C)CC2CCCC2)Oc2cc(C3=CCCCC3)ccc2S1(=O)=O | · | · | · | 0 | · | · | · | · | ·
Cc1cc(C)c(S(=O)(=O)Nc2ccc(O)c(Sc3ncn[nH]3)c2)c(C)c1 | 5 | -13 | 4 | 13 | 11* | 103 | 0 | 91 | 0
Cc1c(C(=O)Nc2ccc(S(=O)(=O)N(C)C3CCN(C)CC3)cc2)oc2ccccc12 | 26 | 3 | -4 | -6 | 0 | · | · | · | ·
O=C(Nc1cccc(NC(=S)NC(=O)c2cccs2)c1)c1ccccc1 | -4 | 8 | -14 | · | 8.0* | 91 | 0 | 100 | 0
CN(C)CC(=O)Nc1ccc2c(c1)[C@H]1C[C@@H](CC(=O)NCc3ccccc3)O[C@H](CO)[C@H]1O2 | · | · | · | 0 | · | · | · | · | ·
